The subject of test [1] is XIP peptide (Xip251-270) binding. As to the kind of experiment: XIP fragment 251-270 binding compounds – biochemical, small-molecule microarray, fluorescence 635/667 nm, 0.1 µg/mL protein, primary screen (AID 1182). The following applies: fluorescent protein binding, 635 nm, higher = more signal, called active from +8 up or from −8 down.
The subject of a further test is XIP peptide (Xip251-270). As to the kind of experiment: compounds binding XIP fragment 251-270 – biochemical, small-molecule microarray, fluorescence 635/667 nm, 0.5 µg/mL protein, primary screen (AID 1183). Particulars: fluorescence 635 nm, higher = more signal.
Test [2] is described as follows: blood-stage malaria parasite viability loss – strain 3D7, DAPI fluorescence, 100 nL, primary screen (AID 1184).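 Further: parasites grown inside human red blood cells in medium with human serum.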 Particulars: P. falciparum 3D7 growth, 3 d, higher = more signal.
The target of test [3] is Homeobox protein Hox-A13 (Mus musculus) (UniProt Q62424). As to the kind of experiment: disruptors of Hoxa13 oligonucleotide interaction – biochemical, fluorescence polarization, labeled oligonucleotide, primary screen (AID 1185). The following applies: Hoxa13:DNA binding, 15 min, higher = more signal, called active from +8 up or from −8 down. A general note: Polarisation of emitted light reports the rotation of a fluorescent probe.
Chain of Homeobox protein Hox-A13 (Mus musculus) (Q62424 whole entry, looked up): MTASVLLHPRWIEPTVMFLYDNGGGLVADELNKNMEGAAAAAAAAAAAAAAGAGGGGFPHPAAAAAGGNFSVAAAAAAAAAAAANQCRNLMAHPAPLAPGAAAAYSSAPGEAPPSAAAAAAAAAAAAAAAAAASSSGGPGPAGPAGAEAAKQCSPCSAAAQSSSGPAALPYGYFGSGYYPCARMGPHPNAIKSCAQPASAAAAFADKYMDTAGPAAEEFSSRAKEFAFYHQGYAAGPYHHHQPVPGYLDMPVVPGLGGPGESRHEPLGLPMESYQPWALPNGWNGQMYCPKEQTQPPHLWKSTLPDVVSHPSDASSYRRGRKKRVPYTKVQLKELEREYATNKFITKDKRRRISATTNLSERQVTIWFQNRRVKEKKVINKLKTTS

Test [4] can be described thus: blockers of DNA damage checkpoint Chk1 activation – imaging, HeLa, hydroxyurea, phospho-Chk1 antibody, percent positive cells, primary screen (AID 1186). Particulars: hydroxyurea-induced phospho-Chk1 immunofluorescence imaging, higher = more signal.
Test [5] is described as follows: blockers of DNA damage checkpoint Chk1 activation – imaging, HeLa, hydroxyurea, phospho-Chk1 nuclear intensity, primary screen (AID 1187). Particulars: hydroxyurea-induced phospho-Chk1 immunofluorescence imaging, higher = more signal.

Calls of active or inactive are those of the source. Unless noted, how the calls were made is not given here.

In the case of `COCCCNC(=O)[C@]1(CCC(=O)OC(C)(C)C)N=C(c2ccc(OCCCO)cc2)O[C@@H]1c1ccccc1`, the composite z-score in test [1] is 0.538 (inactive); in the test on XIP peptide (Xip251-270), 0.817. Moreover, the z-score in test [2] was 0.83; in test [3], -6.02 (inactive); in test [4], -0.289 (inactive); in test [5] it was -0.288 (inactive).

As to `CN(C)CCCCNC(=O)[C@H]1C[C@H]2C(=O)N[C@@H](CCCCN(C)C)C(=O)N2[C@H]1c1cccc(OCCO)c1`, the composite z-score was 1.64 (inactive) in test [1] and 0.675 with XIP peptide (Xip251-270). The z-score in test [2] is 0.649; in test [3] it was -3.26 (inactive); in test [4], 0.368 (inactive); in test [5] it was 0.217 (inactive).

For `O=C1OCC=C[C@H]2OC34C=CCN(c5ccc(Cl)cc5)C(=O)[C@H]3N(CCCCCO)C(=O)[C@@H]4[C@@H]12` (some centres undefined), the values for the composite z-score (in test [1]; in the test with XIP peptide (Xip251-270)) were -0.0492 (inactive) and -0.192, respectively. Besides, the z-score in test [2] was -0.826; in test [3] it was -3.66 (inactive); in test [4], -0.11 (inactive); in test [5] it was -0.281 (inactive).

Regarding `COc1cc2c(cc1OC)CN(C(=O)[C@H]1[C@@H]3C(=O)O[C@@H](c4ccccc4)[C@@H](c4ccccc4)N3[C@@H](c3ccc(OCCO)cc3)[C@]13C(=O)Nc1ccc(C#CCCO)cc13)CC2`, the composite z-score is 0.527 (inactive) in test [1] and 0.692 with XIP peptide (Xip251-270). For the same molecule, the z-score in test [2] was -2.06; in test [3], 1.96 (inactive); in test [4], 0.0312 (inactive); in test [5] it was 0.157 (inactive).

Regarding `COc1c(C)cc(-c2cc3c(c(Cc4ccccc4)n2)[Si](C(C)C)(C(C)C)OC3)cc1C`, the values for the composite z-score (in test [1]; in the test with XIP peptide (Xip251-270)) were -0.337 (inactive) and -0.0392, respectively. Besides, the z-score was -2.74 in test [2], 0.472 (inactive) in test [3], -0.142 (inactive) in test [4] and 0.135 (inactive) in test [5].

With `C=C1C2CC3C(=C4C(CO[C@@H]4[C@H]4CCCN4S(=O)(=O)c4ccccc4[N+](=O)[O-])C4C(=O)N(C)C(=O)C34)CC2C(=O)N1C` (some centres undefined), the composite z-score in test [1] is 0.253 (inactive); with XIP peptide (Xip251-270), 0.849. Moreover, the z-score in test [2] is 0.769; in test [3], -7.2 (inactive); in test [4], -0.0718 (inactive); in test [5] it was 0.645 (inactive).

Take `CCCCC(CC)C(O)C1C=CC2C(=O)N(c3ccccc3)C(=O)C2N1Nc1ccc([N+](=O)[O-])cc1` (centres undefined): the composite z-score in test [1] is 0.389 (inactive); with XIP peptide (Xip251-270) it was 0.624. Further, the z-score in test [2] is 0.0352; in test [3], -3.6 (inactive); in test [4], 0.332 (inactive); in test [5] it was -0.383 (inactive).

For `CN(C)CCCNC(=O)[C@@]1(C)c2ccccc2C(=O)N(Cc2cc(C(F)(F)F)cc(C(F)(F)F)c2)[C@H]1c1ccc(CO)cc1`, the figures for the composite z-score (in test [1]; in the test on XIP peptide (Xip251-270)) were 0.23 (inactive) and -0.987, respectively. Moreover, the z-score in test [2] is -1.27; in test [3], -2.7 (inactive); in test [4], -0.0172 (inactive); in test [5] it was -0.0753 (inactive).

`COC(=O)[C@H](Cc1ccccc1)N1CC(/C=C/C2CC2)=C[C@@H]1[C@@H](O)Cc1ccccc1`: the values for the composite z-score (in test [1]; with XIP peptide (Xip251-270)) were 0.971 (inactive) and 0.639, respectively. In addition, the z-score in test [2] was -0.547; in test [3], -5.53 (inactive); in test [4], -0.613 (inactive); in test [5], -0.713 (inactive).

Take `COCCCNC(=O)[C@@]1(Sc2ccc(C)cc2)CC(=O)N(Cc2cc(C(F)(F)F)cc(C(F)(F)F)c2)[C@@H]1c1ccc(CO)cc1`: the figures for the composite z-score (in test [1]; in the test with XIP peptide (Xip251-270)) were 0.451 (inactive) and 0.634, respectively. The z-score in test [2] is -0.0611; in test [3] it was -0.737 (inactive); in test [4], 0.155 (inactive); in test [5], 0.0411 (inactive).

With `CC1CC/C=C\[C@H]2OC34C=CCN(C(C)C)C(=O)[C@H]3N(CCCCCO)C(=O)[C@@H]4C2C(=O)O1` (some centres undefined), the composite z-score in test [1] is -0.572 (inactive); in the test on XIP peptide (Xip251-270) it was -1.17. The z-score is 1.17 in test [2], -3.89 (inactive) in test [3], 0.453 (inactive) in test [4] and 0.532 (inactive) in test [5].

With `COc1ccc(NN2C(C(O)c3ccccn3)C=CC3C(=O)N(C4CCCCC4)C(=O)C32)cc1` (centres undefined), the composite z-score in test [1] was -0.136 (inactive); in the test on XIP peptide (Xip251-270), 0.913. In addition, the z-score in test [2] was -0.408; in test [3] it was -4.39 (inactive); in test [4], -0.773 (inactive); in test [5], -0.488 (inactive).

`CC(C)(C)OC(=O)CC[C@@]1(C(=O)O)N=C(c2ccc(OCCCO)cc2)O[C@@H]1c1ccccc1CN=[N+]=[N-]`: the composite z-score was -0.168 (inactive) in test [1] and 0.963 in the test on XIP peptide (Xip251-270). Further, the z-score is 0.664 in test [2], -4.73 (inactive) in test [3], -0.0889 (inactive) in test [4] and -0.0647 (inactive) in test [5].

As for `CCOC(=O)C[C@H]1[C@H](OC(=O)c2ccc(-c3ccccc3)cc2)[C@@H](NC(=O)C2CCCCC2)c2cc(OCCCO)ccc2N1C(=O)c1ccccc1`, the composite z-score in test [1] is -0.264 (inactive); in the test with XIP peptide (Xip251-270), 0.379. Further, the z-score in test [2] was -0.723; in test [3], -2.07 (inactive); in test [4], -0.0374 (inactive); in test [5] it was 0.0385 (inactive).

The values are drawn from PubChem BioAssay.
